In the library only some 2.8% were active in any assay of this set; here they are far more common.
Pol beta inh: qHTS Assay for Inhibitors of DNA Polymerase Beta | Pol beta primer extension/strand displacement, fluorescence kinetic | 1.3% of 340,000 active | AID 485314, 2010 | Potency, µM (highest dose often 114 µM), inactives show at the top dose activity change, negative = inhibition, usual class: inhibitors; also: potency is read from the fitted curve at half-maximal effect; % is scaled to controls: 0 for no effect and ±100 for the full control effect
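Curves were derived by four-parameter Hill fits of normalized qHTS data. The kinetic fluorescent primer-extension read was taken at 0 and 10 min after 50 nM substrate, following a 15 min room-temperature preincubation of 10 nM enzyme with compounds.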
Pol iota inh: qHTS for Inhibitors of Polymerase Iota. 1% of 390,000 active. AID 588590, 2011. DNA polymerase iota (Homo sapiens), Q9UNA4. Pol iota fluorescent replication assay, 10 min. Potency, µM (titrated, usually from 115 µM), without a hit: at the highest dose activity, negative = inhibition, usual class: inhibitors; also: potency is read from the fitted curve at half-maximal effect
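Pol iota at 10 nM preincubated 15 min with compounds at room temperature; reaction started with fluorescent substrate, 50 nM final. Fluorescence read kinetically at 0 and 10 min; buffer-only wells as negative control.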
PI5P4K alpha inh: qHTS for Inhibitors of phosphatidylinositol 5-phosphate 4-kinase (PI5P4K) | AID 652105, 2013 | PI5P4Kalpha enzyme, ADP-Glo luminescence, 60 min; active compounds read low | 1.2% of 330,000 active | Phosphatidylinositol 5-phosphate 4-kinase type-2 alpha (Homo sapiens), P48426 | max response, %; active = max response of -50% or lower; inconclusive = between -30% and -50%; inactive = -30% or higher; also: value at the top dose of about 77 µM; % is scaled to controls: 0 for no effect and ±100 for the full control effect
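Enzyme plus substrate dispensed, test compounds pinned in, then ATP (5 microM final) added. After 60 min at RT, ADP-Glo reagent 1 for 45 min and reagent 2 for 30 min preceded luminescence imaging.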
Pol kappa inh: qHTS for Inhibitors of Polymerase Kappa; DNA polymerase kappa (Homo sapiens), Q9UBT6; purified Pol kappa, fluorescent DNA synthesis assay, 10 min; Potency, µM (series often up to 107 µM), for inactives: top-dose activity, negative = inhibition, hits mostly inhibitors; 0.53% of 400,000 active; also: potency is read from the fitted curve at half-maximal effect; % is scaled to controls: 0 for no effect and ±100 for the full control effect
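50 nM final substrate added after 15 min RT preincubation of 10 nM Pol kappa with compound; fluorescence read at 0 and 10 min.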
Pol eta inh-1: qHTS for Inhibitors of Polymerase Eta; Potency, µM (series often up to 114 µM), inactives show at the highest dose activity change, negative = inhibition, usual class: inhibitors; recombinant Pol eta, fluorescent DNA replication assay; 1.2% of 390,000 active; DNA polymerase eta (Homo sapiens), Q9Y253; also: potency is read from the fitted curve at half-maximal effect; % is scaled to controls: 0 for no effect and ±100 for the full control effect
Target sequence (Q9Y253 whole entry, looked up): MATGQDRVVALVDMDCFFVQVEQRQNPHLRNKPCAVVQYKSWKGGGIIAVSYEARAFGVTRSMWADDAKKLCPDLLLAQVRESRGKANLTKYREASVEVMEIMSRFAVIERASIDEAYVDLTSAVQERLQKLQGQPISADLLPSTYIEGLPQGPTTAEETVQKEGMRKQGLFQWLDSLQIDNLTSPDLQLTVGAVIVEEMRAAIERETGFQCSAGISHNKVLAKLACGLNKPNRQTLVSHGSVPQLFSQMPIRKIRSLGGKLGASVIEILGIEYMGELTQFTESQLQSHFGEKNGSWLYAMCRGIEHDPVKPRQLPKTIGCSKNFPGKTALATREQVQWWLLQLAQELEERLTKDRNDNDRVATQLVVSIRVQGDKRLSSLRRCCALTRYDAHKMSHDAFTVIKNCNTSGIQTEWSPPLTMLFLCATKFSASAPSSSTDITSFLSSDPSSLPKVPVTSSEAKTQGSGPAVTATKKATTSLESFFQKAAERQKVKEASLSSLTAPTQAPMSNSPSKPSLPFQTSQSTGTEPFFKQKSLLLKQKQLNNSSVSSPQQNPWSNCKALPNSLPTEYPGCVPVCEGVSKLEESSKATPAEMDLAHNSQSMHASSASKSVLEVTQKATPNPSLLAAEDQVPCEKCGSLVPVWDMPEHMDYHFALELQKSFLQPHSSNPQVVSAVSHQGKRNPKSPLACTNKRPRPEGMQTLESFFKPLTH
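Pol eta (10 nM) was preincubated with compounds for 15 min at room temperature, after which fluorescent replication substrate (50 nM final) was added to start the reaction. Fluorescence was read kinetically at 0 and 10 min.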
WRN helicase inh-1: qHTS for Inhibitors of WRN Helicase; WRN helicase unwinding, fluorescent forked duplex, kinetic; Potency, µM (top dose mostly 114 µM), inactives show at the top dose activity change, negative = inhibition, usual class: inhibitors; Bifunctional 3'-5' exonuclease/ATP-dependent helicase WRN (Homo sapiens), Q14191; 0.46% of 360,000 active; also: potency is read from the fitted curve at half-maximal effect; % is scaled to controls: 0 for no effect and ±100 for the full control effect; nearly all actives have a fitted effect of over 55% in size
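WRN at 20 nM final was preincubated with compound for 15 min at room temperature; reaction started with 100 nM forked duplex oligonucleotide carrying fluorophore and quencher plus 2 mM ATP (final). Unwinding followed kinetically by red fluorescence (ex 525/em 598 nm).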
Pol eta inh-2: qHTS for Inhibitors of Polymerase Eta: Confirmatory Assay for Cherry-picked Compounds | shares compounds with Pol eta inh-1 | Pol eta primer extension, TAMRA/BHQ fluorescence, 10 min | Potency, µM, actives largely listed as inhibitors | 64% of 2,600 active; also: potency is read from the fitted curve at half-maximal effect
WRN helicase inh-2: qHTS for Inhibitors of WRN Helicase: Confirmatory Assay for Cherry-picked Compounds; shares compounds with WRN helicase inh-1; WRN helicase DNA unwinding, fluorescence kinetic; Potency, µM (doses to about 57.1 µM), for the others: at the highest dose activity, negative = inhibition, usual class: inhibitors; 63% of 610 active; AID 720497, 2013; also: potency is read from the fitted curve at half-maximal effect; nearly all actives have a fitted effect of over 65% in size
TO displacement: qHTS for Inhibitors of WRN Helicase: Thiazole Orange DNA Binding Counterscreen | shares compounds with WRN helicase inh-1 | thiazole orange DNA binding displacement, fluorescence | Potency, µM (top dose mostly 57.1 µM), for the others: at the top dose activity change, negative = inhibition, hits mostly inhibitors | 10% of 610 active | AID 720499, 2013;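 also: drop in dye fluorescence marks compound binding to DNA; potency is read from the fitted curve at half-maximal effect; % is scaled to controls: 0 for no effect and ±100 for the full control effect; nearly all actives have a fitted effect of over 60% in size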
BLM helicase inh: qHTS for Inhibitors of WRN Helicase: BLM Helicase Counterscreen for WRN Inhibitors; shares compounds with WRN helicase inh-1; Recombinant BLM helicase DNA unwinding, red fluorescence; Potency, µM (top dose mostly 57.1 µM), for the others: at the highest dose activity change, negative = inhibition, hits mostly inhibitors; 60% of 610 active; AID 720503, 2013; also: potency is read from the fitted curve at half-maximal effect; nearly all actives have a fitted effect of over 60% in size
Starred values were filed as active, the others as inactive; ? = inconclusive; . = not tested or not shown; [ ] = remark or other dose. Unless noted, calls follow the shape of the dose curve; as a rule, active = well fitted curve in the direction sought with a large enough effect; inconclusive = small, poorly fitted or top-dose-only effect, or another doubt; inactive = no such curve, though single readings can be large; an effect the other way counts as inactive or inconclusive.

SMILES | Pol beta inh | Pol iota inh | PI5P4K alpha inh | Pol kappa inh | Pol eta inh-1 | WRN helicase inh-1 | WRN helicase inh-2 | TO displacement | BLM helicase inh | others
O=C1CC=C2C3CC4N(CCC45c4cc(O)c(O)cc4N1C25)CC3=CCBr (stereo not given) | . | 40µM* | -70* | ? | ? | 28µM* | 19µM* | -4% | 5.4µM*
O=c1c2ccccc2nc(/C=C\c2ccccc2[N+](=O)[O-])n1-c1ccccc1O | -16% | 22% | -2 | -13% | -4% | -28% | . | . | .
O=C(Cn1cnc2ccccc2c1=O)NCc1cccs1 | 0% | 79% | -1 | -14% | -13% | -4% | . | . | .
CN1C(=O)C(=Cc2ccccc2Oc2ccc(Cl)cc2)C(=O)N(C)C1=O | 3% | 0% | ? | -4% | -6% | 45µM* | 19µM* | -27% | 7.6µM*
Cc1ccc(S(=O)(=O)Oc2ccccc2C=C2C(=O)N(C)C(=O)N(C)C2=O)cc1 | -13% | -18% | ? | -11% | 2% | 45µM* | -22% | -3% | -18%
CN1CCN(c2ccc([N+](=O)[O-])c3no[n+]([O-])c23)CC1 | -24% | 18µM* | -11 | -15% | 89µM* | -28% | . | . | .
Cc1c(C(c2ccc(F)cc2)c2c(O)c3ccccc3oc2=O)c(=O)n(-c2ccccc2)n1C (stereo not given) | 0% | -19% | 15 | -9% | -16% | -1% | . | . | .
CN(C)CC(C(=O)Cc1ccccc1)c1ccccc1 (stereo not given) | . | ? | 2 | -6% | -13% | 45µM* | 0.3µM* | 3% | ?
COc1cc(C=C2C(=O)NC(=O)NC2=O)ccc1OS(=O)(=O)c1ccccc1[N+](=O)[O-] | 20% | ? | -67* | -14% | -19% | 28µM* | -20% | -10% | -4%
CCn1ncc(-c2ccnc3cc(C(=O)O)nn23)c1C | ? | 35µM* | ? | -20% | 25µM* | -4%[11.6 µM] | . | . | . | Pol eta inh-2=?
O=C1NC(=O)C(=Cc2c(Cl)cccc2Cl)C(=O)N1 | . | -1% | ? | -21% | -3% | 35µM* | 0% | -3% | -4%
Oc1c(C(Nc2cccnc2)c2ccccc2F)ccc2cccnc12 (stereo not given) | . | 51% | . | 0% | . | . | . | . | .
Cc1ccc2c(c1)C1(CCN(CCc3nc(-c4ccccc4)oc3C)CC1)OC(=O)N2 | . | . | . | 3%[60.1 µM] | . | . | . | . | .
